Measurements published in PubChem BioAssay AID624330 (Southern Research Specialized Biocontainment Screening …, 2012).
The whole screen tested about 340,000 compounds, of which about 2,100 (0.62%) were called active.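 The calls were made as follows: active = first-screen hits whose inhibition reached a set limit at any dose in the follow-up dose series; inconclusive = inhibition above the set first-screen limit but never retested; inactive = the rest.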 Only a sample is shown. Entries with a potency or affinity are not part of this list.

molecular target: Rac GTPase-activating protein 1 (Homo sapiens) (UniProt Q9H0H5); test: blockers of MgcRacGAP-driven Rac1 GTP hydrolysis – biochemical, ADP Hunter fluorescence, primary and confirmatory, confirmation (AID 624330); conditions: MgcRacGAP-stimulated Rac1 GTP hydrolysis, at 30 µM, hits give high values, GST-tagged Rac1 F28L mutant substrate;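 also: fluorescence reports GDP produced by GAP-driven GTP hydrolysis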
Sequence (Q9H0H5 whole entry, looked up): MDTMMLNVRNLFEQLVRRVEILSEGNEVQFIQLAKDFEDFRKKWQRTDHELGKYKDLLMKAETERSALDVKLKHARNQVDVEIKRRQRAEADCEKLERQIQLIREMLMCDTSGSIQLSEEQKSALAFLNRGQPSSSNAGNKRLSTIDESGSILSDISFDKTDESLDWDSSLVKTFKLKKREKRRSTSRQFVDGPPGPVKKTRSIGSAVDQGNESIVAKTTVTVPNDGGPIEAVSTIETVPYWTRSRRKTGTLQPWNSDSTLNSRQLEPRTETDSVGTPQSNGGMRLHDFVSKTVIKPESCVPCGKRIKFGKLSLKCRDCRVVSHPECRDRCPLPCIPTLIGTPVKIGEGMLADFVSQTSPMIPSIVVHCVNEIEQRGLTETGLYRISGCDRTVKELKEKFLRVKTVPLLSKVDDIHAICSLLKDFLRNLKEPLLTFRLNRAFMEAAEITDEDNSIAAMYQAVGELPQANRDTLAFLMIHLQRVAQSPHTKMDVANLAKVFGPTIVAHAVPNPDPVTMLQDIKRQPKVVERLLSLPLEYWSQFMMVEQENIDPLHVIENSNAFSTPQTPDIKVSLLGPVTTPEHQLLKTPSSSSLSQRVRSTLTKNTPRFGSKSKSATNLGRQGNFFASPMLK

inhibition, inactive:
Nc1nccnc1C(=O)OCC(=O)NC1CCCc2ccccc21 (stereo not drawn) 2.06%, CCN1CCN(c2sc(S(=O)(=O)CC)nc2S(=O)(=O)c2ccc(Cl)cc2)CC1 13.7%, Cc1ccc(C2=N/C(=C\c3cccs3)C(=O)N2Nc2ccccc2)cc1 4.5%, COc1ccc(OCC(O)Cn2ccnc2C)cc1 (stereo not drawn) -5.32%, Cc1nccn1CCOc1ccc(Cl)cc1 19.6%, C/C(=N\Nc1nc2ccccc2[nH]1)c1ccc2c(c1)OCO2 29.4%, C/C(=N\Nc1nc2ccccc2s1)c1cccs1 15.9%, C/C(=N\Nc1nc2ccccc2[nH]1)c1ccc2c(c1)OCCO2 14.6%, C/C(=N\Nc1nc2ccccc2[nH]1)c1ccccn1 16.1%, O=C(Nc1nc2ccccc2[nH]1)c1cccs1 5.07%, C/C(=N\Nc1nc2ccccc2[nH]1)c1ccc([N+](=O)[O-])cc1 9.3%, COc1ccc(CN2C(=O)c3cccnc3C2=O)cc1S(=O)(=O)N1CCCCC1 5.59%, CCN1CCN(c2ccc(NC(=O)c3ccccc3F)cc2Cl)CC1 10.3%, O=C(CSc1nc(=O)n2ccccc2n1)N1CCC(Cc2ccccc2)CC1 2.37%, CC(C)Nc1nc(NC2CCCC2)nc(N2CCOCC2)n1 -6.17%, Cc1cccc(NS(=O)(=O)c2cccc(C(=O)N3CCCCCCC3)c2)c1 7.59%, CCOC(=O)C1=C(C)NC(C)=C(C(=O)OCC)C1C(=O)O -2.63%, CN(C)c1ccc(/C=C/c2ccc3ccccc3n2)cc1 10.9%, Oc1ccc(/C=C/c2ccnc3ccccc23)cc1 20.5%, C(=C\c1ccc2ccccc2n1)/c1ccccc1 -0.19%, O=c1[nH]c2ccccc2nc1/C=C/c1ccc(F)cc1 2.77%, O=C(Nc1cccc(S(=O)(=O)NC2=NCCCCC2)c1)c1cc(-c2ccc(Cl)cc2)nc2ccccc12 9.39%, Cc1ccc(-c2nnc(SCC(=O)Nc3nc4c(s3)CCCC4)n2C)cc1 10.7%, Cc1cccc(NC(=O)CCC(=O)N/N=C/c2cc([N+](=O)[O-])ccc2O)c1 5.13%, COc1ccc(O)c(/C=N/NC(=O)CCC(=O)Nc2cccc(C)c2)c1 6.29%, COc1ccc(O)c(/C=N/NC(=O)CCC(=O)Nc2ccc(C)cc2)c1 5.47%, Cc1ccc(NC(=O)CCC(=O)N/N=C/c2ccccc2O)cc1 -6.53%, COc1ccc(N2CCN(C(=O)COC(=O)Cc3ccc(F)cc3)CC2)cc1 17.9%, C[C@@H]1CN([C@H](C)CO)C(=O)CCCn2nncc2CO[C@H]1CN(C)Cc1ccc(O)cc1 7.18%, O=C(c1cc(-c2ccco2)on1)N1CCOCC1 2.62%, Cn1c(SCC(=O)N2CCOCC2)nnc1-c1ccco1 -0.83%, Cc1cccc(N2C(=O)C(O)=C(C(=O)c3cccs3)C2c2ccc(F)cc2)n1 (stereo not drawn) 11.6%, O=C(CC(=O)c1ccccc1)Nc1cc(C(F)(F)F)ccc1Cl -0.8%, CC1CCN(CC(=O)Nc2cc(C(F)(F)F)ccc2Cl)CC1 6.71%, COc1ccc(OC)c(NC(=O)CC2(CC(=O)O)CCCC2)c1 5.41%, O=C(Nc1cccc(-n2cnnn2)c1)c1cc2ccccc2o1 0.98%, CC(=O)Nc1ccc(-c2csc(NCc3ccccc3)n2)cc1 8.92%, CC(=O)Nc1cccc(-c2csc(NCc3ccco3)n2)c1 15.4%, N/C(=N\OC(=O)c1ccco1)c1cccc([N+](=O)[O-])c1 6.07%, CCn1cc(Cl)c(C(=O)Nc2nccs2)n1 1.45%, C=C(C)CSc1nnc(-c2ccc(OC)cc2)n1N 5.76%, O=C(Nc1ccccc1C(=O)N/N=C/c1ccco1)c1ccccc1 7.26%, O=C(N/N=C/c1cccc(C(F)(F)F)c1)c1ccc(O)cc1 6.36%, O=C(O)c1ccc(C=NNC(=O)c2ccccc2NS(=O)(=O)c2cccs2)cc1 7.04%, O=C(N/N=C/c1ccc(C(F)(F)F)cc1)c1ccc(O)cc1 8.28%, O=C(Nc1ccccc1C(=O)N/N=C/c1ccncc1)c1ccccc1 9.96%, CC(C)(C)c1cc(C(=O)N/N=C/c2ccccc2O)n(-c2ccccc2)n1 2.15%, O=C(NN=Cc1ccc(F)cc1)c1ccccc1NS(=O)(=O)c1cccs1 5.29%, CC(C)(C)c1cc(C(=O)N/N=C/c2ccc(F)cc2)n(-c2ccccc2)n1 6.73%, O=C(CSc1nnc(C2CC2)n1-c1ccccc1)NC1CCS(=O)(=O)C1 (stereo not drawn) -2.5%, CCOC(=O)c1cc(C)nn1-c1nc(Cl)cc(OC)n1 5.27%, COC(=O)c1ccccc1NC(=O)Oc1ccc(C(C)C)cc1 8.33%, Cc1ccc(NS(=O)(=O)c2ccc(-n3cccn3)cc2)nc1 4.91%, COc1ccc(S(=O)(=O)N2CCCCC2)cc1NC(=O)C1CSC2(C)CCC(=O)N12 (stereo not drawn) 5.04%, CC(C)(C)C(=O)NC(=S)NNC(=O)C(c1ccccc1)c1ccccc1 6.5%, O=C(O)CC/C(=N/NC(=O)CNC(=O)c1ccc2c(c1)OCCO2)c1ccccc1 3.51%, CCOC(=O)C(=O)Nc1cccc(C(=O)OCC)c1 -6.93%, COc1ccc(/C=N/NC(=O)Nc2cccc3nsnc23)cc1 -1.96%, O=C(NN=Cc1c(F)cccc1F)c1ccccc1NS(=O)(=O)c1cccs1 3.9%, COc1ccc(C=NNC(=O)c2ccccc2NS(=O)(=O)c2cccs2)cc1O 12.1%, COc1cc(C=NNC(=O)c2ccccc2NS(=O)(=O)c2cccs2)cc(OC)c1O 9.93%, CC(NC(=O)c1ccccc1)C(=O)N/N=C/c1ccc(O)cc1 (stereo not drawn) 27%, COc1ccccc1/C=N/NC(=O)C(NC(=O)c1ccccc1)=C(C)C 4.44%, O=C(NN=Cc1cc(Br)c(O)c(Br)c1)c1ccccc1NS(=O)(=O)c1cccs1 15.4%, COc1ccc(/C=N/NC(=O)Nc2cccc3nsnc23)cc1OC 6.64%, COc1ccc(-c2cc(-c3ccccc3)nc(N3CCCC3)n2)cc1OC 3.15%, Cc1cc(C)c(C)c(S(=O)(=O)NCCCN2CCCC2=O)c1C 5.47%, CC(C)(C)c1ccc(N2C(=O)CC(c3ccccc3)C2=O)cc1 (stereo not drawn) 4.86%, Cc1nc(N2CCN(C(=O)c3ccco3)CC2)c(C#N)c2c1CCCC2 5.84%, COc1cccc(C(=O)N2CCN(Cc3ccc4c(c3)OCO4)CC2)c1OC 9.39%, COc1cccc(C(=O)N2CCN(Cc3ccccc3Br)CC2)c1 21.5%, COc1cc(OC)cc(C(=O)N2CCN(Cc3ccccc3C(F)(F)F)CC2)c1 11.6%, Cc1cc(C)cc(C(=O)N2CCN(Cc3ccc4c(c3)OCO4)CC2)c1 0.95%, COc1cc(C(=O)N2CCN(Cc3ccc4c(c3)OCO4)CC2)cc(OC)c1OC 13.3%, COc1ccccc1C(=O)N1CCN(Cc2ccc3c(c2)OCO3)CC1 2.13%, CCOC(=O)N1CCN(Cc2ccc3c(c2)OCO3)CC1 11.9%, CCOCC(=O)N1CCN(Cc2ccc3c(c2)OCO3)CC1 -16%, Cc1ccccc1NC(=O)N1CCCC1C(=O)NCc1cccs1 (stereo not drawn) 11.4%, CC(=O)Nc1ccc(CN2CCc3c([nH]c4ccccc34)C2C(C)(C)C)cc1 (stereo not drawn) 6.78%, CCCc1n[nH]c2c1/C(=N/O)CC(c1ccccc1)C2 (stereo not drawn) 12.8%, COc1cc(C)c(S(=O)(=O)N2CCCC2)cc1C 4.75%, CN(Cc1ccccc1)C(=O)COC(=O)c1ccc(S(=O)(=O)N(C)C)cc1 9.46%, O=C1C=C(c2ccccc2)C(O)(c2ccccc2)C1 (stereo not drawn) 4.42%, CC1CN(C(=O)CS(=O)(=O)Cc2ccc(Cl)cc2)CC(C)O1 (stereo not drawn) 6.85%, O=C(/C=C/Nc1ccc(F)cc1)c1ccc(Oc2ncccn2)cc1 10.5%, CCCCNS(=O)(=O)c1ccc2nc(SCC(=O)Nc3sccc3C#N)[nH]c2c1 4.59%, COC(=O)C1CCN(C(=O)Cc2ccc(OC)c(OC)c2)CC1 -0.01%, COc1ccc(Cc2nnc(NC(=O)Cc3cccs3)s2)cc1OC 4.75%, O=C(Cc1cccs1)Nc1nnc(Cc2ccccc2)s1 22.3%, CC1=NNC(=O)C1CC(=O)N/N=C(\C)c1cccs1 (stereo not drawn) 3.05%, O=C(CCN1C(=O)c2cccc3cccc(c23)C1=O)Nc1ccccc1 2.77%, CN1C(=O)CSC1=Nc1ccc(F)cc1 4.45%, C=CCN1C(=O)CSC1=Nc1cccc(O)c1 3.76%, C=CCN1C(=O)CSC1=Nc1ccc(C(=O)O)cc1 6.53%, COc1ccc(N=C2SCC(=O)N2c2ccc(OC)cc2)cc1 -0.28%, O=C(NCCN1C(=O)S/C(=C\c2ccccc2Cl)C1=O)C1=COCCO1 3.87%, COc1cc2c(cc1OC)C(C)N(C(=S)Nc1ccccc1)CC2 (stereo not drawn) 7.46%, NC(c1ccncc1)c1ccc(Cl)cc1 (stereo not drawn) 13.9%
